Measured values as given in PubChem BioAssay AID588492 (Sanford-Burnham Center for Chemical Genomics, 2011).
In all, about 360,000 compounds went through this assay and about 2,300 (0.64%) were called active. For the sample, actives were picked, then their nearest neighbours and some compounds at random. Values without a mark were called inactive.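 Rule for the calls: active = compounds giving at least 50% protection of heart cells from peroxide-induced death in the single-dose screen, raw or plate-pattern-corrected value; inactive = the rest.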

Test: cardioprotection against H2O2-induced cell death, primary screen, uHTS, H9c2 cells, ATPLite luminescence (AID 588492);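 note: 0% = DMSO wells with peroxide and 100% = DMSO wells without peroxide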
Details: H9c2 cardiomyocytes, H2O2 injury protection, 2 h, at 20 µM, stronger effect = higher value

SMILES	protection from H2O2 cell death
O=C1N=c2ccccc2=C/C1=C\c1c(O)[nH]c(=S)[nH]c1=O	51.8% (active)
CCN1CCN(c2nc3c(c(=O)[nH]2)CCC3)CC1	63% (active)
CCCCn1c(=O)c(C(=O)Nc2ccccc2Cl)c(O)c2ccccc21	28.7%
O=C(CCNS(=O)(=O)c1ccccc1)Nc1ccc(Cl)cc1C(=O)c1ccccc1	-9.8%
CC1C(=O)OC2CCN3CC=C(COC(=O)C(C)(O)C1(C)O)C23 (stereo not given)	1.6%
Nc1ccc([N+](=O)[O-])cc1	-1.6%
COC(=O)C1=C(c2c(C)noc2C)C[C@@H]2CC[C@H]1N2C(=O)NCc1ccc2c(c1)OCO2	-2.4%
COc1ccccc1N=Nc1c(O)[nH]c(=S)[nH]c1=O	-6.6%
C=CC12CN(C)[C@@H]3C4CO[C@H](C[C@H]41)[C@]1(C(=O)Nc4ccccc41)[C@@H]32 (stereo not given in full)	3.5%
O=c1[nH]c(O)c(C=Nc2cc(F)cc(F)c2)c(=O)[nH]1	6.4%
O=C(NC(c1ccc(Cl)cc1)P(=O)(Oc1ccccc1)Oc1ccccc1)OCc1ccccc1 (stereo not given)	7.3%
Cc1ccc2c(c1)=C/C(=C\c1c(O)[nH]c(=O)[nH]c1=O)C(=O)N=2	60.8% (active)
CCn1cc(CN2CCCC(C(=O)c3cccc(C(F)(F)F)c3)C2)cn1 (stereo not given)	-6.7%
CCN1C(=O)C(=Cc2c(C)n(CC(=O)NCC3CCCO3)c3ccccc23)C(=O)N(CC)C1=S (stereo not given)	-2.5%
CCCCCn1c(=O)c(C(=O)NCc2ccccn2)c(O)c2ccccc21	53.7% (active)
CCCCCn1c(=O)c(C(=O)NCc2ccccc2)c(O)c2ccccc21	46.9%
Cc1cccc(OP(=O)(Oc2cccc(C)c2)OC(c2ccccc2)C(F)(F)F)c1 (stereo not given)	-8.9%
NC(=O)Cn1cc(C(=O)c2ccccc2F)c2ccccc21	8.7%
Fc1ccc(C2N3CCCN23)cc1 (stereo not given)	1.5%
CCN1CCN(C(=O)Cc2coc3cc(C)cc(C)c23)CC1	5.6%
